Compound activity (PubChem)
TROY NFkB inh: inhibitors of TROY-driven NF-kB signaling, primary screen, Q293 LMP1-TROYcd cells, NF-kB luciferase, uHTS | Q293 LMP1-TROYcd NF-kB luciferase reporter, 4 h | inhibition, % at 10 µM | 360,000 compounds, 0.98% hits | AID 1347056, 2019;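 active = compounds whose plate-normalised and pattern-corrected inhibition of the luciferase reporter signal at the single screening dose is 50% or more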
TWEAK-Fn14 inh: inhibitors of TWEAK-Fn14 signaling, primary screen, luciferase reporter cells, uHTS | TWEAK-stimulated Fn14 reporter cells, luciferase luminescence, 8 h | AID 1159606, 2016 | inhibition, % at 10 µM | 360,000 compounds, 2% hits; in the data active = inhibition above about 50%
KKLEB tox: cytotoxicity in KKLEB CF airway cells, primary screen, cytotoxicity control for CF NF-kB inhibitor project, cell-based, uHTS, fluorescence assay plates; 360,000 compounds, 0.36% hits; AID 602141, 2011; KKLEB CF airway cells viability, ATPlite luminescence, overnight; active compounds read low; cells stimulated with P. aeruginosa culture filtrate; activity change (cytotoxicity), % at 5 µM;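 active = corrected activity change at or below -50% at 5 µM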
Peg3 promoter: Peg3 promoter-driven luciferase inhibitors, primary screen, cell-based, HeLa, luciferase luminescence. HeLa PEG-Prom luciferase reporter, overnight. AID 588405, 2011. inhibition, % at 20 µM. 360,000 compounds, 1.7% hits;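 active = inhibition of at least 50% at 20 µM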
CF NFkB block: inhibitors of PAF-induced NF-kB signaling, primary screen, cell-based, GFP fluorescence, uHTS; KKLEB NF-kB-GFP reporter, GFP fluorescence overnight; inhibition, % at 5 µM; 360,000 compounds, 0.86% hits;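 active = at least 50% inhibition at 5 µM, scaled per plate between neutral and stimulator controls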;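 note: PAF is a Pseudomonas aeruginosa culture filtrate used as stimulus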
HIF-2a block: HIF-2a reporter inhibitors, primary screen, luminescence, 786-0 RCC cells; inhibition, % at 18.8 µM; 786-0 RCC cells HIF-2a reporter, luciferase luminescence, overnight; 360,000 compounds, 0.72% hits;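 active = inhibition of the luminescence signal of 40% or more relative to plate controls, in a single-dose primary screen at 18.75 µM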
Each line names hits and unclear results; the compound was inactive in the other large screens. Compounds with a hit are over-represented: about 3.9% of the library has one in this group of screens.

Cc1ccc(NC(=O)C2CCN(c3ncnc4sc(C)c(C)c34)CC2)cc1S(=O)(=O)N(C)C	TROY NFkB inh 51, TWEAK-Fn14 inh 55
COc1ccc2c(c1)c1nc3ccccc3nc1n2CC(=O)OC(C)C	KKLEB tox -55.5, Peg3 promoter 55.3
CCOC(=O)C(NCc1ccco1)(NC(=O)c1ccccc1)C(F)(F)F (centres undefined)	TWEAK-Fn14 inh 87
CC(=O)N1CCN(c2ccc(NC(=O)c3ccc(C(C)(C)C)cc3)cc2)CC1	TROY NFkB inh 52
O=C(NCCNC(=O)c1ccco1)c1cccc(F)c1	TROY NFkB inh 52
N#C/C(=C/c1ccc(-c2ccc([N+](=O)[O-])cc2)o1)C(=O)Nc1nc(-c2cccs2)cs1	Peg3 promoter 55
CC(C)CN(C(=O)Cn1c(C(F)(F)F)nc2ccccc21)C1CCS(=O)(=O)C1 (centres undefined)	none
N#CC1=C2N=C(N)c3ccccc3N2C2=C(C(=O)CCC2)C1c1ccc(F)cc1 (centres undefined)	none
O=C(CCCO)NC1Cc2ccccc2C1	TWEAK-Fn14 inh 59.8
CCOc1ccccc1CNC(=O)C1CCCN(c2nnc(C)c3c(C)n(-c4ccccc4)nc23)C1 (centres undefined)	Peg3 promoter 55
COc1ccc(CC(=O)Nc2ccc(-c3noc(-c4cc(OC)c(OC)c(OC)c4)n3)cc2)cc1	none
CC(=O)Nc1ccc(C(=O)NCC(=O)OCc2ccccc2F)cc1	none
C[C@H](O)[C@@H]1CN2CCc3c([nH]c4ccc(-c5ccc6c(c5)OCO6)cc34)[C@@H]2C[C@@H]1N(C)C(=O)Nc1cc(Cl)cc(Cl)c1	Peg3 promoter 67
COc1ccc(NC(=O)C2CCC2)cc1S(=O)(=O)Nc1cc(C)ccc1Br	none
CCOC(=O)/C(=C\c1ccccc1)NC(=O)c1ccccc1	none
COc1ccc(CN(C)CC(O)COC(c2ccccc2)c2ccccc2)c(OC)c1OC (centres undefined)	none
CCCn1c(=S)[nH]c2cc(C(=O)N3CCCC(C(=O)OCC)C3)ccc2c1=O (centres undefined)	TWEAK-Fn14 inh 55
CC(=NNC(=S)N1CCCCC1)c1cccc(C)n1	none
O=S(=O)(c1ccc(N=C2NN=C(c3cc(F)ccc3F)CS2)cc1)N1CCOCC1	TWEAK-Fn14 inh 81
O=S(=O)(N/N=C/c1ccc(Cl)cc1)c1ccc(Cc2ncc(C(F)(F)F)cc2Cl)s1	none
CCc1ccc2[nH]c(=O)c(CN(CCCN3CCOCC3)C(=O)Nc3cccc(Cl)c3)cc2c1	none
COc1cccc(/C(O)=C/c2nc3ccc(C(=O)NCCc4ccc(Cl)cc4)cc3[nH]c2=O)c1	Peg3 promoter 55
c1ccc(COc2cccc(CN3CCCCC3)c2)cc1	TWEAK-Fn14 inh 103.2
c1ccc(-n2ncc3c(N4CCCCC4)ncnc32)cc1	TROY NFkB inh 71, TWEAK-Fn14 inh 95
COC(=O)[C@H](Cc1ccccc1)NC(=O)N(C)Cc1ccccc1	none
O=C(Nc1ccc(N2CCN(C(=O)c3ccc(Cl)cc3)CC2)cc1)c1cc2ccccc2o1	TROY NFkB inh 69, TWEAK-Fn14 inh 90
CS(=O)(=O)c1ccc(Sc2nc3ccccc3[nH]2)c([N+](=O)[O-])c1	none
NC(=S)n1[nH]c(-c2ccc([N+](=O)[O-])cc2)c(N=Nc2cccc([N+](=O)[O-])c2)c1=O	TROY NFkB inh 64.2, TWEAK-Fn14 inh 70.8
CC(C)N1CCc2c(sc(NC(=O)c3ccc(S(=O)(=O)N(C)CC4CCCO4)cc3)c2C(N)=O)C1 (centres undefined)	none
O=C1Nc2ccccc2/C1=C\C(=O)c1ccccc1	Peg3 promoter 65.1
CN(C)S(=O)(=O)c1ccc(C(=O)Nc2nc(-c3cccs3)cs2)cc1	TROY NFkB inh 55, TWEAK-Fn14 inh 56
Cc1cc(C(=O)COC(=O)c2ccco2)c(C)n1Cc1ccco1	TROY NFkB inh 84.4, TWEAK-Fn14 inh 93.4
CCOC(CNc1ncnc2sc(-c3ccccc3)cc12)OCC	none
CCC(C(=O)NCCc1ccco1)n1nc(C)c2c(C)n(-c3ccccc3)nc2c1=O (centres undefined)	none
Cc1ccc2c(c1)sc1nc(=O)n(-c3ccc(Cl)cc3)c(=O)n12	none
CC1CN(C(=O)c2cc(F)c(F)cc2Cl)CC(C)O1 (centres undefined)	none
S=c1[nH]nc(C2CCCCC2)n1/N=C/C=C/c1ccccc1	none
N#C/C(=C/c1ccc(-c2ccc([N+](=O)[O-])cc2)o1)c1nnc(N2CCOCC2)n1-c1ccccc1	Peg3 promoter 67
Cc1nc2ccccc2c2oc(C(=O)NCc3ccccn3)cc12	none
CCCc1ccc(OCCNC(=O)CC)cc1	none
Cc1c(Cl)cccc1NC(=O)COC(=O)CCc1nc2ccccc2n1-c1ccccc1	none
CCCCCCCCC(c1nc2ccccc2[nH]1)N1CCN=C1c1cc2ccccc2[nH]1 (centres undefined)	Peg3 promoter 100
CC(C)N(C(=O)COC(=O)c1ccccc1C(=O)c1ccc(Cl)c([N+](=O)[O-])c1)C(C)C	TROY NFkB inh 74.2, Peg3 promoter 73.5
Cc1nc2ncnn2c(C)c1CCC(=O)N1CCN(c2ccccn2)CC1	none
O=C(N/N=C/c1c(O)ccc2ccccc12)c1cccnc1	Peg3 promoter 52
CC1=C(C(=O)OCc2ccc3c(c2)OCO3)C(c2ccccc2OCc2ccccc2)NC(=O)N1 (centres undefined)	none
CC1(C(=O)NS(=O)(=O)c2ccc(Cl)cc2)CCN1C(=O)C1CCCCC1 (centres undefined)	none
O=C1NC2=C(C(=O)CCC2)C(c2ccccc2[N+](=O)[O-])N1 (centres undefined)	none
CN1C(=O)/C(=C/c2cc(N=Nc3ccccc3)ccc2O)SC1=S	TROY NFkB inh 54.4, TWEAK-Fn14 inh 64.8, KKLEB tox -52.4, CF NFkB block 74.3
Oc1ccc(-c2n[nH]c(=S)n2-c2ccc3c(c2)OCCO3)c(O)c1	TWEAK-Fn14 inh 52
O=C(NCCCn1ccnc1)/C(=C\c1ccco1)NC(=O)c1ccco1	none
NC(=S)N/N=C/c1coc2cc(Br)ccc2c1=O	none
CCOc1ccc(S(=O)(=O)NCCC(=O)NCC2(N3CCCCC3)CCCCC2)cc1	none
O=C(Nc1ccn(Cc2ccccc2F)n1)c1ccc(COc2ccccc2Cl)cc1	TROY NFkB inh 53.2, TWEAK-Fn14 inh 62.2
CC1(C)SC(=S)N(NC(=O)Nc2cccc3ccccc23)C1N(O)C(=O)Nc1ccccc1 (centres undefined)	TROY NFkB inh 55
COc1ccc(N(CC(=O)NCCSCc2ccccc2C)S(=O)(=O)c2ccccc2)cc1	TROY NFkB inh 76.4
O=C(Nc1ccncc1)Nc1ccncc1	none
CCc1ccc(C(O)(CC(C)C)C(CN2CCOCC2)c2ccccc2)cc1 (centres undefined)	Peg3 promoter 54
